INHIBITION data for 53 compounds are collected here from ChEMBL document CHEMBL4513216, “Probing the Open Global Health Chemical Diversity Library for Multistage-Active Starting Points for Next-Generation Antimalarials” (ACS Infect Dis, 2020).

The campaign covered roughly 65,000 compounds. About 2,100 (3.2%) showed an effect of 50% or more. The median lay at about -52%. For the sample, strong results were picked, then their nearest neighbours and some compounds at random.

This assay concerns Plasmodium falciparum. Briefly: Screen against P. falciparum Asexual Blood Stage (ABS), at 5uM. It counts as functional, Dd2. The settings on record: tested at 5 uM.
In the case of `O=C(O)c1cc(-c2ccc3c(c2)OCO3)cc(S(=O)(=O)NC2CC2)c1`, the INHIBITION is listed as -33.6%. Consider `CN(C)CC1CSCCCN1C(=O)c1ccc(-c2ccccc2)cc1` (stereo not drawn), for which the INHIBITION is 6.37%. On to `CCc1noc(CN2CCN(CCO)CC2)n1`, for which the INHIBITION came to -176%.

Consider `Cc1nn(C)c(C)c1-c1ccnc(N(C)Cc2noc(C(C)C)n2)n1`, for which the INHIBITION is recorded as -25.3%.

For the compound `CC(C)Nc1nc(N2CCCC2)nc2c1CCN(S(C)(=O)=O)CC2`, the INHIBITION is on record as 51.5%.

As for `CCCC1(CNCc2ncc[nH]2)CCC1`, the INHIBITION stood at 26.4%. Consider `O=C(CSCC1CC1)N1CCCN(c2ccc(F)cc2)CC1`, for which the INHIBITION is reported as -42.8%. Regarding `CCN(CC)c1ccc(NS(=O)(=O)c2cccnc2)cn1`, the INHIBITION stood at 59.3%.

For the compound `CC(C)(C)c1cc(NC(=O)CN2CCCC2Cn2cccn2)on1` (stereo not drawn), the INHIBITION was -91.6%. Regarding `Cc1nn(C)c(C)c1-c1cc(-c2cc(CC(=O)O)cs2)nc(N)c1C#N`, the INHIBITION is on record as -66.5%. Take `O=C(NCCc1ccc(F)cc1)C1CN(C(=O)Cn2cncn2)C1`: the INHIBITION is reported as -29.6%. As for `CCc1ccc(C(=O)N2CCC(Nc3ccc(C)nn3)CC2)o1`, the INHIBITION is recorded as -100%. Under `COC1CCCN(Cc2cc(O)c3cc(C)cc(C)c3n2)C1` (stereo not drawn) stands -88.5%. For the compound `CN(C)CC(C)(C)Cn1cnc(-c2ccccc2)c1-c1ccncc1`, the INHIBITION is on record as 1.44%. For the compound `c1ncc(-c2ccc(C3CNCCO3)nc2)cn1` (stereo not drawn), the INHIBITION is listed as -94.8%. Take `Cc1cccc(CO[C@@H]2CO[C@@]3(CCN(S(=O)(=O)N(C)C)C3)C2)n1`: the INHIBITION was -44.7%. As for `CC(=O)NC1CCCN(Cc2csc(-c3ncccn3)n2)C1` (stereo not drawn), the INHIBITION is on record as -89.8%. For `Cc1ccc(S(=O)(=O)N2C[C@H](C3CC3)[C@@H](N)C2)cc1F`, the INHIBITION is given as 14.8%. Consider `c1ccc(C[C@H]2CN(Cc3nccs3)CC[C@H]2OCC2CC2)cc1`, for which the INHIBITION is 40.9%. Take `Cc1cc(CN2CCC(CNS(=O)(=O)c3ccccc3Cl)CC2)c(C)o1`: the INHIBITION stood at 53.6%. With `O=C(CC1C=CCC1)Nc1ncn(CC(=O)N2CCCCCC2)n1` (stereo not drawn) the figure was 23.2%. Consider `CN(C)CC1CSCCCN1C(=O)Nc1ccc(C(C)(C)C)cc1` (stereo not drawn), for which the INHIBITION is on record as -12.2%.

As for `Cc1ccc(NC(=O)Nc2cnc(N3CCN(C)CC3)nc2)cc1`, the INHIBITION worked out at 59.3%.

Consider `CCC1=N[C@@]2(CC[C@@H]3CN(Cc4ccccc4F)C[C@@H]32)C(=O)N1CC`, for which the INHIBITION was 39.8%.

In the case of `CC(Nc1nc(-c2ccccc2)nc2c1CCNCC2)c1nccs1` (stereo not drawn), the INHIBITION is given as 52.7%. Turning to `Cc1nc(C2CCCNC2)cc(N(C)CCc2cn[nH]c2)n1` (stereo not drawn), the INHIBITION is given as -151%.

Consider `CSc1ccc(CNC(c2ccc(F)cc2)c2nccn2C)cc1` (stereo not drawn), for which the INHIBITION is given as -107%.

`CN(C)CC1(O)CCN(C(=O)Cc2ccc3c(c2)CCC3)C1` (stereo not drawn): the INHIBITION is -116%. For `CC(C)n1ncc2c1NC(=O)CC21C(=O)Nc2c(Br)cc(Cl)cc21` (stereo not drawn), the INHIBITION worked out at -72.6%. As for `CN(C)CCN1C(=O)CCC12CCN(Cc1cccs1)CC2`, the INHIBITION came out at 58.2%. As to `CCN1CC2(CNCCN(C(=O)Nc3ccccc3)C2)CC1=O` (stereo not drawn), the INHIBITION amounted to 53.7%. Take `Cc1ncnc2c1CCN(S(=O)(=O)C1CC1)CC2`: the INHIBITION is given as -47.1%. With `c1ccc(Oc2cc(CNCC3CNc4ccnn4C3)ccn2)cc1` (stereo not drawn) the figure was 53.3%; with `CN(C)C(=O)CNC(=O)c1ccc2ccc(N(C)CC3CC3)n2c1`, -73.5%; with `Cc1cc(CN(C)C(C(=O)O)c2ccc(C(C)(C)C)cc2)on1` (stereo not drawn), -96.1%. For the compound `N#Cc1ccc(CN2CCCC3(Cc4ccccc4CNC3=O)C2)cc1` (stereo not drawn), the INHIBITION is 10.7%. Take `Cc1cccc(-n2ncc3c2CCCC3NCC(C)(C)CO)c1C` (stereo not drawn): the INHIBITION is listed as -58.1%. Regarding `CN(Cc1ccccc1)C(=O)[C@@H]1Cc2[nH]cnc2CN1C`, the INHIBITION is on record as 42.2%. With `Cc1nc(COC(=O)c2cccc3c2OCCO3)no1` the figure was -17%; with `Cc1nn(C)cc1-c1ccnc(N(C)Cc2noc(C(C)C)n2)n1`, -32.2%; with `Cn1cc(C2CCCN2CCCn2c(=O)oc3ccccc32)cn1` (stereo not drawn), 8.65%.

Turning to `O=C([C@H]1CCCN1)N1CC2(CCNCC2)c2cc(Cl)ccc21`, the INHIBITION is 60.3%. With `COCC(=O)Nc1ccc(-c2noc([C@@H]3CCCN3C)n2)cn1`, the INHIBITION is given as -28.7%.

Turning to `O=C(O)c1nnn(-c2ccccc2)c1-c1ccncc1`, the INHIBITION is -32.3%. For `O=C(c1ccoc1)N1CCO[C@]2(CCC[C@@H]2COCc2cccnc2)C1`, the INHIBITION was found to be -54.6%. Consider `CN(Cc1ccco1)C[C@H]1OC[C@@H]2CCN(Cc3cccnc3)C[C@@H]21`, for which the INHIBITION was determined as -38.5%. Take `Cc1cnc(NCc2csc(C(C)C)n2)nc1-c1cnn(C)c1`: the INHIBITION is -52.9%. Turning to `Cc1noc(-c2ccnc(Oc3ccccc3CN3CCCCC3)c2)n1`, the INHIBITION was -36.8%.

Turning to `CS(=O)(=O)CCNC(=O)Nc1sc2ccccc2c1Cl`, the INHIBITION is reported as -95%. Under `O=C(CCN1C[C@H]2CC[C@@H]1C2)N1CCN(c2cccc(Cl)c2)C(=O)C1` stands -40%; under `Cc1ccc(CN2C[C@@H](C(=O)Nc3cccnc3)C[C@H]3OCC[C@H]32)o1`, -35.4%. For `CC(C)(C)OC(=O)NC(C)(C(N)=O)c1cccc(Cl)c1` (stereo not drawn), the INHIBITION is recorded as -135%.

For the compound `Cc1ccc2c(c1)C(NC(=O)N(C)C)CC21CCN(C(C)C)CC1` (stereo not drawn), the INHIBITION is listed as -82%.
